ELG1 repair inh: ELG1-dependent DNA repair inhibition; AID 504467; Potency, µM (highest dose often 46.1 µM), inactives show at the top dose activity change, negative = inhibition, usual class: inhibitors; HEK293T ELG1-luciferase reporter, luminescence, 16 h; DNA damage induced by 5-fluorouridine; hit rate 2.3% among 330,000; further: on the % scale 0 is the no-effect control and ±100 the full control effect; nearly all actives have a fitted effect of over 55% in size
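Reporter activity after DNA damage by 5-fluorouridine is monitored. Compound-treated cells incubate 16 hr at 37 °C, then ONE-Glo is added for 30 min before luminescence reading.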
FLuc modulator: counter-screen for miR-21 project: firefly luciferase inhibitors or activators | purified FLuc, Km substrates, luminescence inhibition | Potency, µM (series often up to 57.5 µM), inactives show top-dose activity change, negative = inhibition, actives largely listed as inhibitors | hit rate 6.9% among 360,000;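 further: plate controls were vehicle for no effect and reference inhibitor for full effect; nearly all actives have a fitted effect of over 55% in size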
Target sequence (P08659 whole entry, looked up): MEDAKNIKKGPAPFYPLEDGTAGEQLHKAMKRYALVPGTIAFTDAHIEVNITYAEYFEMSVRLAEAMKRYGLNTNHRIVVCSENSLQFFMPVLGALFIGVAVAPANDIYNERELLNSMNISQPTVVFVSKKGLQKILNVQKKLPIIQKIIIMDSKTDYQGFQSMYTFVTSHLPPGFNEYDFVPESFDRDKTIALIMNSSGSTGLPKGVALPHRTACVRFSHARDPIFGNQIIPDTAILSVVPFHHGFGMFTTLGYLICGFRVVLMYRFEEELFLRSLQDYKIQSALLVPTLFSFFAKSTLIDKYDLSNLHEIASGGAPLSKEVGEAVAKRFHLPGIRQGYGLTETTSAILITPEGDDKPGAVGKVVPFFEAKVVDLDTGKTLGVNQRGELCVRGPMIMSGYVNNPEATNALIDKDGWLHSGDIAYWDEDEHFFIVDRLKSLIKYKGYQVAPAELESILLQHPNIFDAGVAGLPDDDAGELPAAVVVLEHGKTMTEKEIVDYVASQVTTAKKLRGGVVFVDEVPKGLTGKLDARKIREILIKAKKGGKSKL
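Purified P. pyralis luciferase, 10 nM final, with Km-level 10 uM D-luciferin and 10 uM ATP in 50 mM Tris acetate pH 7.5, 10 mM Mg acetate, 0.01% Tween-20, 0.05% BSA; 6-point qHTS titration about 60 µM downward; luminescence read.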
ELG1 genotox: induces genotoxicity in HEK293T cells with luciferase-tagged ELG1. HEK293T ELG1-luciferase reporter, luminescence, 16 h. Potency, µM (titrated, usually from 46 µM), without a hit: at the top dose activity change, positive = activation, actives largely listed as activators. hit rate 1.3% among 330,000. AID 504466; further: % of control where 0% means no effect; nearly all actives have a fitted effect of over 60% in size
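DMSO vehicle served as control against compound-treated ELG1-luciferase HEK293T cells; exposure lasted 16 hr at 37 °C and 5% CO2, followed by ONE-Glo luminescence detection after 30 min.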
SMN2 splice enh: SMN2 splice variant enhancement; hit rate 2.8% among 210,000; Potency, µM (series often up to 46.1 µM), without a hit: at the highest dose activity change, positive = activation, actives largely listed as activators; AID 1458; HEK293 SMN2-luciferase splicing reporter, luminescence, 30-36 h; further: % of control where 0% means no effect; nearly all actives have a fitted effect of over 55% in size
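HEK293 cells carry an SMN2 […]–luciferase reporter in which exon 7 inclusion puts luciferase in frame. Cells were plated 10-12 h before compound addition, then incubated 30-36 h at 37C. ONE-Glo luminescence was read; sodium butyrate at 4.5 mM final served as control.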
NPC1 promoter act: activators of NPC1 promoter. hit rate 2.4% among 320,000. Huh7 NPC1 promoter luciferase reporter, 24 h. Potency, µM (doses to about 9.22 µM), for inactives: at the highest dose activation, hits mostly activators; further: % of control where 0% means no effect; nearly all actives have a fitted effect of over 60% in size
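Readout is luciferase luminescence, reflecting NPC1 promoter activation in stably transfected Huh7 cells after 24 h compound exposure at 37 °C in reduced-serum medium with 10% FBS.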
Rab9 promoter act: activators of Rab9 promoter. Huh7 Rab9 promoter-luciferase reporter, luminescence, 24 h. Potency, µM (titrated, usually from 9.22 µM), for inactives: top-dose activation, negative = inhibition, usual class: activators. hit rate 2.8% among 320,000. AID 485297; further: % of control where 0% means no effect; nearly all actives have a fitted effect of over 60% in size
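Measured in stably transfected Huh7 cells bearing a Rab9 promoter–luciferase construct: 24 h compound treatment at 37 °C, followed by luminescence detection.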
Numbers without * were called inactive; ? = inconclusive; / = not tested or not shown. Only some compounds are listed: those with a hit (about 9.3% of all), similar ones and a draw of the others. The call rests on the fitted dose curve; in most records, active means well fitted curve in the direction sought with a large enough effect; inconclusive means small, poorly fitted or top-dose-only effect, or another doubt; inactive means no such curve, though single readings can be large; an effect the other way counts as inactive or inconclusive. Potency means the concentration at half of the fitted maximal effect.

SMILES	ELG1 repair inh	FLuc modulator	ELG1 genotox	SMN2 splice enh	NPC1 promoter act	Rab9 promoter act
Cc1ccc(C(=O)Nc2cccc(C(=O)N3CCOCC3)c2)cc1Cl	?	9.5µM*	?	/	27%	?
O=C(Cc1ccc(Br)cc1)OCC(=O)c1ccc2c(c1)OCCO2	?	17µM*	4%	16%	-4%	-2%
Cc1ccc(-c2cc(C(=O)NCCN3CCOCC3)no2)cc1	24%	?	6%	-4%	2%	3%
O=C(NN=C1c2ccccc2-c2ccccc21)c1ccccn1	4%	5.4µM*	3%	-19%	21%	15%
O=C(NCCS(=O)(=O)NCCc1ccccc1)c1ccc2c(c1)OCO2	?	12µM*	2.1µM*	/	4.5µM*	3.2µM*
CCCOc1ccc(C(=O)Nc2ccc(Cl)cn2)cc1	?	0.85µM*	?	?	0.71µM*	0.5µM*
CCOc1nc(NC(=O)NS(=O)(=O)Oc2ccccc2)nc(-c2ccccc2)n1	/	?	/	20%	/	/
COc1ccc(-c2csc(N3CCOCC3)n2)cc1OC	?	12µM*	18µM*	?	?	?
Cn1c(C(C#N)C(=O)c2ccco2)nc2ccccc21 (centres undefined)	?	17µM*	16%	29%	-1%	7%
O=C(COC(=O)/C=C/c1ccccc1)NCCC1=CCCCC1	8%	5%	5%	-7%	-2%	0%
CCOC(=O)c1sc(NC(=O)CSc2nccc(C)n2)c(C#N)c1C	6%	2%	13%	-20%	3%	0%
Cc1ccc(NC(=O)CN(C)S(=O)(=O)c2ccc3nc(C)sc3c2)c(C)c1	/	0%	/	-2%	/	/
O=C(CSc1nc2ccccc2nc1N1CCOCC1)Nc1ccccc1F	?	-12%	0%	/	2%	-2%
O=C(CSc1nccn1Cc1ccc(Cl)cc1)Nc1ccc2c(c1)OCO2	/	-17%	/	/	/	/
Cc1oc2c(c1C(=O)NCc1cccnc1)C(=O)c1ccccc1C2=O	1.6µM*	2%	-19%	/	-37%	-41%
COCCN(Cc1ccccc1)C(=O)c1cccc(S(=O)(=O)N2CCN(c3ccccc3)CC2)c1	15µM*	0%	-4%	/	-9%	0%
COc1ccc(-c2nc3ccccn3c2C=O)cc1	?	11µM*	?	?	4µM*	3.2µM*
O=C(Nc1ccc(Br)cc1)c1cccn1-c1ncc(C(F)(F)F)cc1Cl	0%	0%	-1%	3%	6%	2%
CCOC(=O)c1ccc(CNC(=O)c2cc(COc3ccccc3SC)on2)o1	?	8.5µM*	?	/	2.5µM*	?
O=C(N/N=C/C=C\c1cccc([N+](=O)[O-])c1)c1ccccn1	?	-11%	-2%	7%	13%	17%
Cc1ccc(Oc2ccc(C=O)cn2)cc1	14%	-1%	-7%	-21%	0%	-7%
CSc1ccccc1OCc1cc(C(=O)N2CCCC(C)C2)no1 (centres undefined)	?	6.7µM*	5.2µM*	/	1.6µM*	1.4µM*
Cc1ccc2c(=O)cc(C(=O)Nc3nnc(C)s3)oc2c1	/	-3%	/	3%	/	/
O=C(NCS(=O)(=O)c1ccccc1)c1ccccc1	27%	-18%	-3%	-17%	16%	7%
CC(C)(C)C(=O)NC(=S)Nc1cccc(C(=O)O)c1	?	19µM*	?	/	2.8µM*	0.79µM*
O=C1S/C(=C\c2ccc(N3CCOCC3)o2)C(=O)N1c1ccccc1	?	?	?	18%	?	?
COC(=O)c1ccc(NC(=O)c2ccc3nc(C)sc3c2)cc1	?	-12%	?	/	0.79µM*	0.71µM*
CCOc1cc(C(=O)Nc2ccccc2F)cc(Br)c1OCC	?	-5%	-5%	-11%	-2%	-7%
